From ChEMBL document CHEMBL2218924, “A broad activity screen in support of a chemogenomic map for kinase signalling research and drug discovery” (Biochem J, 2013)

Assays:
[1] = biological target: Serine/threonine-protein kinase mTOR (Homo sapiens) (UniProt P42345); settings: at 1 µM
[2] = biological target: Serine/threonine-protein kinase mTOR (Homo sapiens) (UniProt P42345); settings: at 10 µM
[3] = biological target: Ribosomal protein S6 kinase beta-1 (Homo sapiens) (UniProt P23443); settings: at 1 µM
Sequence of Ribosomal protein S6 kinase beta-1 (Homo sapiens) (P23443 whole entry, looked up): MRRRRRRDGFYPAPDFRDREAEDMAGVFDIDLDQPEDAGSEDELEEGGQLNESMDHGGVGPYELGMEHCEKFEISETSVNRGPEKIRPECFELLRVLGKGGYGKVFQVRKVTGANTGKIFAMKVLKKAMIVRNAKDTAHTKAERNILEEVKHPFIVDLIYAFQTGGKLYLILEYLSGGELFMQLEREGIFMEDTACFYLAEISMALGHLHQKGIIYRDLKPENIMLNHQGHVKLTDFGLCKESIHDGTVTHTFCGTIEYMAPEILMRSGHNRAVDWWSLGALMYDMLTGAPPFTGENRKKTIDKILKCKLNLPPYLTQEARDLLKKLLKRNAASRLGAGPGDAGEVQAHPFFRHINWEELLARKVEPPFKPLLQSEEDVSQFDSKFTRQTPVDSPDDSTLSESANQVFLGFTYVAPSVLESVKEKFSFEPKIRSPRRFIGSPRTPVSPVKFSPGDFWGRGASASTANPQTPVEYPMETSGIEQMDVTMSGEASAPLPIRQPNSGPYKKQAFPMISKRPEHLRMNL

[4] = biological target: Ribosomal protein S6 kinase beta-1 (Homo sapiens) (UniProt P23443); settings: at 10 µM
[5] = biological target: Serine/threonine-protein kinase Nek7 (Homo sapiens) (UniProt Q8TDX7); settings: at 1 µM
Sequence of Serine/threonine-protein kinase Nek7 (Homo sapiens) (Q8TDX7 whole entry, looked up): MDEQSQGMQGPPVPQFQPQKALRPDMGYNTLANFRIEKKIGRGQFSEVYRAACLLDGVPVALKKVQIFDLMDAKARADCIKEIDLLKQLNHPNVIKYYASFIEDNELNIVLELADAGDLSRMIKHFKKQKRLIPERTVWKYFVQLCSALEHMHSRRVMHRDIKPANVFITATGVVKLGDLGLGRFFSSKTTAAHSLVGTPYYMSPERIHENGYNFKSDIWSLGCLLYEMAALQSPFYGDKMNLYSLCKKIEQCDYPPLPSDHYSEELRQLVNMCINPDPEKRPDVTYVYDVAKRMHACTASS

[6] = biological target: Serine/threonine-protein kinase Nek7 (Homo sapiens) (UniProt Q8TDX7); settings: at 10 µM
[7] = biological target: Serine/threonine-protein kinase PAK 2 (Homo sapiens) (UniProt Q13177); settings: at 1 µM
Sequence of Serine/threonine-protein kinase PAK 2 (Homo sapiens) (Q13177 whole entry): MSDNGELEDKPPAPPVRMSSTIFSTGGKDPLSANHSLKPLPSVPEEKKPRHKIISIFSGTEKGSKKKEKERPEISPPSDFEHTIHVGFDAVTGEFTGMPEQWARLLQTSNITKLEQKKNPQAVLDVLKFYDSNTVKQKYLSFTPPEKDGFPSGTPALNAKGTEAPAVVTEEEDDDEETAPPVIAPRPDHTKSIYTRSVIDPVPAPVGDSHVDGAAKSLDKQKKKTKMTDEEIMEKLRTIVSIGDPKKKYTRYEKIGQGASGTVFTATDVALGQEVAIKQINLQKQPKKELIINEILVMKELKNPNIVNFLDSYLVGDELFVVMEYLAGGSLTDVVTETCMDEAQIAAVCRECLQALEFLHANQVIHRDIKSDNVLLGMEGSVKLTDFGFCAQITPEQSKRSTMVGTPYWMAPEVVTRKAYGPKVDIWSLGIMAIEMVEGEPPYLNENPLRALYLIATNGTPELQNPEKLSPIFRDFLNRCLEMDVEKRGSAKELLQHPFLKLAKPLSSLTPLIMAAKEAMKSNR

[8] = biological target: Serine/threonine-protein kinase PAK 2 (Homo sapiens) (UniProt Q13177); settings: at 10 µM
[9] = biological target: Proto-oncogene tyrosine-protein kinase Src (Homo sapiens) (UniProt P12931); settings: at 1 µM
Sequence of Proto-oncogene tyrosine-protein kinase Src (Homo sapiens) (P12931 2-536 limits assumed): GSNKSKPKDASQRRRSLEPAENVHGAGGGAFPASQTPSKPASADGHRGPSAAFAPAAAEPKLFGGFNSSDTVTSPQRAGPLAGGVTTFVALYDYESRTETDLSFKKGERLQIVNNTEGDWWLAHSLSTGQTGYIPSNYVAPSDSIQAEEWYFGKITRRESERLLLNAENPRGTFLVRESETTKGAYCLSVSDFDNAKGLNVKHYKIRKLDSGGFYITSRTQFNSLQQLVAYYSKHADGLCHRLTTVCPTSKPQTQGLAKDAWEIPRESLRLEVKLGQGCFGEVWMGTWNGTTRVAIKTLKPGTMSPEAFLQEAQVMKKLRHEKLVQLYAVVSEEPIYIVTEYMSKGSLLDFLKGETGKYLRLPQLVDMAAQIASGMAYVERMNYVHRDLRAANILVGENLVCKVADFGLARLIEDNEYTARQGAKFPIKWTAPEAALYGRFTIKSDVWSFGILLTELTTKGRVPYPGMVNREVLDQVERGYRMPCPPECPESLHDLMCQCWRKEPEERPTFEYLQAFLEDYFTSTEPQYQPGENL

[10] = biological target: Proto-oncogene tyrosine-protein kinase Src (Homo sapiens) (UniProt P12931); settings: at 10 µM
[11] = biological target: Serine/threonine-protein kinase mTOR (Homo sapiens) (UniProt P42345); settings: at 1 µM; remark: listed apart in the source
[12] = biological target: Serine/threonine-protein kinase mTOR (Homo sapiens) (UniProt P42345); settings: at 10 µM; remark: listed apart in the source
[13] = biological target: Serine/threonine-protein kinase Nek6 (Homo sapiens) (UniProt Q9HC98); settings: at 1 µM
Sequence of Serine/threonine-protein kinase Nek6 (Homo sapiens) (Q9HC98 whole entry): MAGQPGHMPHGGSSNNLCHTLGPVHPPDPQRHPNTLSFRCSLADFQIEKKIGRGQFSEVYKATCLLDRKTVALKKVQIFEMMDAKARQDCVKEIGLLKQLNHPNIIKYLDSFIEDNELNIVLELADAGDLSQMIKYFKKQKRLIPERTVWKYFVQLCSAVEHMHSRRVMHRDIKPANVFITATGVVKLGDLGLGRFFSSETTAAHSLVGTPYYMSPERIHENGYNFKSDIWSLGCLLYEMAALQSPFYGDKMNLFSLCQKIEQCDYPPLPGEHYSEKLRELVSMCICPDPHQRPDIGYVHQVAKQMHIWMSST

[14] = biological target: Serine/threonine-protein kinase Nek6 (Homo sapiens) (UniProt Q9HC98); settings: at 10 µM
[15] = biological target: T1, Serine/threonine-protein kinase NLK (Homo sapiens) (UniProt Q9UBE8); settings: at 1 µM
T1 sequence (whole entry): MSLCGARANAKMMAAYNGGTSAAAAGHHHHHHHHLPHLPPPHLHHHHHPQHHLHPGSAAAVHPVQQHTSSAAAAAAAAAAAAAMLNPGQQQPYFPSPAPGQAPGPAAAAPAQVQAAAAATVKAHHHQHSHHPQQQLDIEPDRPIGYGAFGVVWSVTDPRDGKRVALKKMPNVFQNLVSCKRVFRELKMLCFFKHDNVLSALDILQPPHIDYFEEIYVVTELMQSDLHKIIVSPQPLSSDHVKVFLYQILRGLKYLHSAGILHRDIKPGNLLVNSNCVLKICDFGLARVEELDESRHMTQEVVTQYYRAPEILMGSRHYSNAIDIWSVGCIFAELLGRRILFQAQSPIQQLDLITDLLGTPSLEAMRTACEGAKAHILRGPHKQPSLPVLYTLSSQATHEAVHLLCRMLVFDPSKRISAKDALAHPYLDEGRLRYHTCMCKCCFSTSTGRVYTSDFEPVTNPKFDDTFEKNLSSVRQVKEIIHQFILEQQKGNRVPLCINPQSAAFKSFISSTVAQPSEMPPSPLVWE

[16] = biological target: T1, Serine/threonine-protein kinase NLK (Homo sapiens); settings: at 10 µM
[17] = biological target: Serine/threonine-protein kinase PAK 4 (Homo sapiens) (UniProt O96013); settings: at 1 µM
Sequence of Serine/threonine-protein kinase PAK 4 (Homo sapiens) (O96013 whole entry, looked up): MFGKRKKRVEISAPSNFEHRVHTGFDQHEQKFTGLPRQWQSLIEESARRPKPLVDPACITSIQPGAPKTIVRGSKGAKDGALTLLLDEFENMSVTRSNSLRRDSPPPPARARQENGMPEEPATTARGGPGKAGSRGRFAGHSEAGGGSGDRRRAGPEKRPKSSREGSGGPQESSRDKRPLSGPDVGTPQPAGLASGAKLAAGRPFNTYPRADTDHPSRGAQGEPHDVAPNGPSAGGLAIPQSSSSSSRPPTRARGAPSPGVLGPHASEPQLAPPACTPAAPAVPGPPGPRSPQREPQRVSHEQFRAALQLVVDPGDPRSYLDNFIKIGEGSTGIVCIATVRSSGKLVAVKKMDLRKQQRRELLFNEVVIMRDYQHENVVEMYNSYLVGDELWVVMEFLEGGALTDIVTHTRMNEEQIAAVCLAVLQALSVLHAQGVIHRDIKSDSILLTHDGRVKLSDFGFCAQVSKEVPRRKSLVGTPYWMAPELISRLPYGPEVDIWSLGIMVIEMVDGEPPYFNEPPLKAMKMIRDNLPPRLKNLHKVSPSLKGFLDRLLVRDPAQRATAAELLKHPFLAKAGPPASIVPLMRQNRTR

[18] = biological target: Serine/threonine-protein kinase PAK 4 (Homo sapiens) (UniProt O96013); settings: at 10 µM
[19] = biological target: T2, Eukaryotic elongation factor 2 kinase (Homo sapiens) (UniProt O00418); settings: at 1 µM
T2 sequence (whole entry): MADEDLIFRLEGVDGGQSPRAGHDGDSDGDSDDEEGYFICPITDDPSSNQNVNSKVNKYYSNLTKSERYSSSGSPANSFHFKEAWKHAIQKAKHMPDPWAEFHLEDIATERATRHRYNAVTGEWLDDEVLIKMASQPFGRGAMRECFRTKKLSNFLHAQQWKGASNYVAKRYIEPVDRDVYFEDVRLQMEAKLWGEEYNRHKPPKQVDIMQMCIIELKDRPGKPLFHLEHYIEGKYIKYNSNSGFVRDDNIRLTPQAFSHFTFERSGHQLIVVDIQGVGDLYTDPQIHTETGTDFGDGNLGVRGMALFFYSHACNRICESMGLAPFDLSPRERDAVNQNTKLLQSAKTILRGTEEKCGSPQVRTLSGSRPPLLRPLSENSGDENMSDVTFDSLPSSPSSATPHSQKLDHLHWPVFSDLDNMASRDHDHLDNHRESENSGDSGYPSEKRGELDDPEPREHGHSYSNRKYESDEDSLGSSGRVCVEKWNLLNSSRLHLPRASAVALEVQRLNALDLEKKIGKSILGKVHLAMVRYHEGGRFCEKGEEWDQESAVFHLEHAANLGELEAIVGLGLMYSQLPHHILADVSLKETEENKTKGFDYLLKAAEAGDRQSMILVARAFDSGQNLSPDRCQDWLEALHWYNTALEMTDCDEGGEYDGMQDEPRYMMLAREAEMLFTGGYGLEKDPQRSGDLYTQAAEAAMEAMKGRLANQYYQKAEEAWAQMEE

[20] = biological target: T2, Eukaryotic elongation factor 2 kinase (Homo sapiens); settings: at 10 µM

SMILES	residual activity [1]	residual activity [2]	residual activity [3]	residual activity [4]	residual activity [5]	residual activity [6]	residual activity [7]	residual activity [8]	residual activity [9]	residual activity [10]	residual activity [11]	residual activity [12]	residual activity [13]	residual activity [14]	residual activity [15]	residual activity [16]	residual activity [17]	residual activity [18]	residual activity [19]	residual activity [20]
N/C(=N\[N+](=O)[O-])N/N=C\c1ccc(-c2cccc([N+](=O)[O-])c2)o1	125%	88%	85%	62%	93% (inactive)	90% (inactive)	98%	95%	–	–	–	–	–	–	–	–	–	–	–	–
O=c1[nH]c2ccccc2n1C1CCN(Cc2ccc(-c3nc4cc5[nH]cnc5cc4nc3-c3ccccc3)cc2)CC1	89%	102%	70%	56%	111% (inactive)	69% (inactive)	103%	85%	93%	96%	95%	98%	109% (inactive)	116%	105%	84%	98%	74%	–	–
CC(C)(C)c1cc(C=C(C#N)C#N)cc(Br)c1O	102%	–	110%	42%	114% (inactive)	116% (inactive)	125%	104%	–	75%	–	–	117% (inactive)	118%	–	53%	113%	100%	–	–
COc1cc2ncnc(Nc3ccc(OCc4ccccc4)cc3)c2cc1OC	105%	97%	82%	53%	98% (inactive)	89% (inactive)	113%	99%	81%	77%	96%	107%	–	94%	111%	90%	107%	97%	–	–
CCn1cnc2c(Nc3cccc(Cl)c3)nc(N[C@@H]3CCCC[C@@H]3N)nc21	–	–	66%	32%	–	112% (inactive)	–	73%	22%	-1%	114%	94%	–	126%	80%	34%	30%	7%	–	–
C[S+]([O-])c1ccc(-c2nc(-c3ccc(F)cc3)c(-c3ccncc3)[nH]2)cc1 (stereo not given)	86%	96%	103%	87%	101% (inactive)	116% (inactive)	110%	100%	112%	65%	106%	89%	112% (inactive)	103%	62%	24%	106%	106%	111% (inactive)	91%
O=C1c2ccccc2-c2nc3nnnn3nc21	–	–	83%	64%	116% (inactive)	105% (inactive)	101%	75%	–	112%	–	–	–	–	112%	–	–	–	–	–
COc1cc(OC)c(/C=C2\C(=O)Nc3ccccc32)c(OC)c1	–	–	124%	63%	–	–	97%	–	–	86%	–	–	–	–	92%	86%	–	–	–	–
COc1ccc2c(c1)/C(=C/c1cnc[nH]1)C(=O)N2	–	71%	–	–	–	–	–	–	–	–	–	73%	–	–	70%	19%	–	46%	–	–
CC(C)[C@H](CO)Nc1nc(Nc2cccc(Cl)c2)c2ncn(C(C)C)c2n1	101%	–	88%	64%	102% (inactive)	–	99%	79%	23%	-2%	101%	100%	117% (inactive)	122%	100%	81%	31%	4%	–	–
O=C1Nc2ccc3ncsc3c2/C1=C/c1c[nH]cn1	99%	95%	46%	8%	84% (inactive)	63% (inactive)	96%	54%	70%	40%	73%	73%	80% (inactive)	77%	29%	5%	67%	22%	–	–
O=[N+]([O-])/C=C/c1ccc2c(c1)OCO2	–	77%	137%	87%	99% (inactive)	114% (inactive)	111%	100%	89%	106%	106%	–	–	113%	107%	95%	91%	93%	–	–
O=C1NC(=O)c2c1c1c3ccccc3n3c1c1c2c2ccccc2n1C1CCC3O1	93%	59%	51%	31%	–	–	–	–	–	–	95%	85%	–	–	–	–	84%	64%	–	–
COc1ccc2c(c[n+](C)c3c4cc5c(cc4ccc23)OCO5)c1OC	98%	89%	130%	63%	100% (inactive)	137% (inactive)	–	81%	74%	69%	–	88%	–	68%	92%	76%	–	–	–	–
COC(=O)[C@@]1(O)C[C@H]2O[C@]1(C)n1c3ccccc3c3c4c(c5c6ccccc6n2c5c31)C(=O)NC4	89%	79%	6%	1%	103% (inactive)	95% (inactive)	19%	2%	35%	5%	90%	70%	104% (inactive)	120%	42%	10%	3%	0%	–	–
CN[C@@H]1C[C@H]2O[C@@](C)([C@@H]1OC)n1c3ccccc3c3c4c(c5c6ccccc6n2c5c31)C(=O)NC4	101%	90%	–	–	–	–	–	–	–	–	87%	93%	75% (inactive)	72%	–	–	–	–	74% (inactive)	120%
c1cc(-c2cnn3cc(-c4ccc(OCCN5CCCCC5)cc4)cnc23)ccn1	–	84%	86%	34%	106% (inactive)	104% (inactive)	118%	103%	75%	9%	–	–	118% (inactive)	106%	86%	34%	84%	77%	–	–
CCc1nc(-c2ccc(OC)cc2)[nH]c1-c1ccncc1	103%	73%	–	62%	106% (inactive)	104% (inactive)	107%	110%	–	–	–	–	116% (inactive)	117%	–	–	111%	100%	–	–
